Our source for the outcome and AC50 values is PubChem BioAssay AID2284095 (EPA ToxCast).

Inconclusive results are not listed. The source made the active and inactive calls. Rule for the calls: active = hit-call score of the fitted dose curve at least 0.9, where 1 is the maximum; inconclusive = response in the unintended direction; inactive = score below 0.9.

Sequence of human Chymotrypsin Serine Peptidase, ELANE (gene 1991) (P08246 whole entry, looked up): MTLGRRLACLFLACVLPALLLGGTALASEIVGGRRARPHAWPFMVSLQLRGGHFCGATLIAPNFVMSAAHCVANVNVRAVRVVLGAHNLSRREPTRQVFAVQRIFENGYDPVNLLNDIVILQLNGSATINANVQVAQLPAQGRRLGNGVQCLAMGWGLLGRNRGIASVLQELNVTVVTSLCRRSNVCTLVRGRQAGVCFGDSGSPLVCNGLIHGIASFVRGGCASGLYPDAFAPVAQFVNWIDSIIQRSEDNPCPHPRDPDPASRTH

The assay has as its target human Chymotrypsin Serine Peptidase, ELANE (gene 1991) (UniProt P08246). In words: ERF_FR_ENZ_hELANE: Eurofins (ERF) Enzymatic Neutrophil Elastase LeadHunter Assay for human Chymotrypsin Serine Peptidase. The method, then:
ERF_FR_ENZ_hELANE is a biochemical, single-readout assay that uses extracted gene-proteins in a cell-free assay. Measurements were taken 0.5 hour after chemical dosing in a 96-well plate. See Neutrophil Elastase Human Chymotrypsin Serine Peptidase Enzymatic Assay, Cerep.ERF_FR_ENZ_hELANE is an assay component calculated from the ERF_FR_ENZ_hELANE assay. It is designed to measure enzyme activity using a type of enzyme reporter as detected by absorbance with spectrophotometry technology.Data from the assay component ERF_FR_ENZ_hELANE was analyzed at the assay endpoint, ERF_FR_ENZ_hELANE, in the positive analysis fitting direction relative to DMSO as the negative control and baseline of activity. Using a type of enzyme reporter, loss-of-signal activity can be used to understand changes in enzymatic activity as they relate to gene ELANE. To generalize the intended target to other relatable targets, this assay endpoint is annotated to the protease intended target family, where the subfamily is serine peptidase.
Human cells are incubated for 30 minutes at 37 C with MeOSAAPV-pNa (0.4 mM) as sunstrate and 3',4'dichloroisocoumarin as control inhibitor. Test Sample Requirements: Minimum for 1) Screen: 60 ul of 10 mM stock -OR- 1 mg (pre-weighed) for 10 uM final testing. 2) Dose Response: 90 ul of 10 mM stock -OR- 1 mg (pre-weighed) for a top concentration at 10 uM.
As for `COc1cc(/C=C/C(=O)CC(=O)/C=C/c2ccc(O)c(OC)c2)ccc1O`, the compound was classed as inactive.
The same measure, in the same setting: the value for `COc1cc(CCC(=O)CC(=O)CCc2ccc(O)c(OC)c2)ccc1O` was “inactive”.
One may read the AC50 as the concentration giving half of the maximal activity seen. Turning to `O=C(/C=C/c1ccc(O)cc1)CC(=O)/C=C/c1ccc(O)cc1`, the AC50 was 8.6 µM (active).
